# Assay outcomes deposited in PubChem by National Center for Advancing Translational Sciences (NCATS).
# Rows were chosen to be rich in hits. Some 8.7% of all compounds tested hit in one or more screens of this group.
# Pf growth 48h = Primary qHTS for delayed death inhibitors of the malarial parasite plastid, 48 hour incubation; P. falciparum luciferase growth in erythrocytes, 48 h; Potency, µM (top dose mostly 28.7 µM), for the others: top-dose activity change, negative = inhibition, usual class: inhibitors; 310,000 tested, 5.9% active; AID 504832, 2011
#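 Parasite viability was followed by luminescence of a genomically integrated firefly luciferase. Cultures held 0.1% parasitemia at 2% hematocrit (final), incubated under 5% CO2 at 37 C.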
# AMA1-RON2 inh = qHTS for Inhibitors of AMA1-RON; Towards Development of Antimalarial Drug Lead: Primary Screen | AlphaScreen AMA1-biotinylated RON2 peptide binding | Potency, µM (titrated, usually from 58.2 µM), without a hit: at the top dose activity change, negative = inhibition, actives largely listed as inhibitors | 360,000 tested, 0.2% active | AID 720542, 2013;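 also: 0% = vehicle wells and -100% = peptide control; nearly all actives have a fitted effect of over 45% in size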
#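 AMA1 (3D7) with his tag at 25 nM final met compounds first, then biotinylated RON2 peptide at 25 nM; detection used donor plus acceptor beads, 10 µg/mL apiece, read by AlphaScreen after 30 min at room temperature.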
# Pf growth 96h = Primary qHTS for delayed death inhibitors of the malarial parasite plastid, 96 hour incubation | P. falciparum luciferase reporter growth, 96 h | Potency, µM (doses to about 28.7 µM), for the others: at the highest dose activity change, negative = inhibition, most hits filed as inhibitors | 320,000 tested, 6.9% active | AID 504834, 2011
#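 Luminescence readout: decreased luciferase signal marks inhibited growth of reporter-expressing P. falciparum in infected red cells (2% hematocrit, 0.05% parasitemia final), exposed to compound two generations (96 h, 37 C, 5% CO2).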
# VACV mCherry inh = qHTS for Stage-Specific Inhibitors of Vaccinia Orthopoxvirus: mCherry Reporter Primary qHTS; Vaccinia virus mCherry reporter infection, fluorescence; Potency, µM (doses to about 36.5 µM), inactives show at the top dose activity change, negative = inhibition, most hits filed as inhibitors; 310,000 tested, 0.63% active; calls by dose curve; tested in A549 cells; also: nearly all actives have a fitted effect of over 35% in size
# Vaccinia Venus = qHTS for Stage-Specific Inhibitors of Vaccinia Orthopoxvirus: Venus Reporter Primary qHTS; Vaccinia virus Venus reporter expression, fluorescence; Potency, µM (top dose mostly 36.5 µM), for the others: at the top dose activity change, negative = inhibition, usual class: inhibitors; 330,000 tested, 0.46% active; AID 720580, 2013; calls by dose curve; tested in A549 cells; also: nearly all actives have a fitted effect of over 30% in size
# Active calls of the source: *; i = inactive; u = inconclusive; x = not tested or not shown; [ ] = dose if it differs, or a comment. Unless noted, calls follow the shape of the dose curve; as a rule, active = well fitted curve in the direction sought with a large enough effect; inconclusive = small, poorly fitted or top-dose-only effect, or another doubt; inactive = no such curve, though single readings can be large; an effect the other way counts as inactive or inconclusive. Unless noted, % is scaled to controls: 0 for no effect and ±100 for the full control effect; potency is read from the fitted curve at half-maximal effect.
SMILES,Pf growth 48h,AMA1-RON2 inh,Pf growth 96h,VACV mCherry inh,Vaccinia Venus
O=C(c1ccccc1Cl)N1c2ncnn2C2(CCCCC2)[C@@H]2CCCC[C@@H]21,x,x,x,-3%,-4%
COC(=O)CC(c1ccc(F)cc1)n1c(C)ccc1C (stereo unspecified),u,-5%,13µM*,-4%,-14%
CC1CCN(CCC(=O)Nc2ccc(Cl)cc2)CC1,u,14%,-7%,-5%,-13%
CC1(C)CC(=O)CC2(C1)NCC(c1ccccc1)c1c2[nH]c2ccccc12 (stereo unspecified),5.9µM*,-1%,10µM*,-14%,-12%
CN(C)S(=O)(=O)c1ccc(C(=O)Nc2nnc(-c3cccs3)o2)cc1,13µM*,73%,u,x,x
COc1ccc(OC)c(NC(=S)N2CCN(Cc3ccccc3)CC2)c1,-1%,0%,18%,x,x
COc1ccc2cc1Oc1ccc(cc1)CC1c3c(cc4c(c3Oc3cc5c(cc3OC)CCN(C)C5C2)OCO4)CCN1C (stereo unspecified),5.4µM*,x,5.4µM*,x,x
O=C(Nc1ccc(Oc2ccccc2)nc1)C1CCN(Cc2cccc(F)c2)CC1,u,-8%,5%,-20%,-28%
CCCc1ccc(C(C)NC(=S)NCc2ccc(F)cc2)cc1 (stereo unspecified),u,12%,12µM*,-16%,-23%
COc1ccc(-c2nn3c(-c4ccccc4C)nnc3c3ccccc23)cc1,x,x,x,u,-28%
CCOc1ccc(C(C)NC(=O)Cc2ccccc2)cc1OCC (stereo unspecified),2.3µM*,-14%,2.1µM*,-14%,-8%
C[C@H](NC(=O)c1ncn(C)c1C(=O)N[C@@H](C)c1ccccc1)c1ccccc1,x,0%,x,-21%,5%
COc1cccc(NC(=O)CSc2ncc3c(n2)-c2ccc(Cl)cc2N(C)S3(=O)=O)c1,x,x,x,-13%,-15%
CCC1CCCCN1S(=O)(=O)c1ccc(C(=O)Nc2nnc(-c3cccs3)o2)cc1 (stereo unspecified),10µM*,117%,42%,u,u
COc1ccccc1CNCC(=O)Nc1cc(S(=O)(=O)N2CCCCCC2)ccc1Cl,9.3µM*,43%,u,3%,1%
CC1=C(C(=O)Nc2ccc(F)cc2)C(c2ccc(N(C)C)cc2)NC(=O)N1 (stereo unspecified),x,x,x,-10%,-9%
Cn1ccc(NC(=O)CCl)n1,u,-16%,-22%,u,u
COc1ccc(-c2cn3c(n2)sc2cc(C(=O)Nc4cc(Cl)ccc4C)ccc23)cc1,x,x,x,-19%,-11%
Oc1ccc(/C=N/NC(=S)NC2CC3CCC2C3)cc1 (stereo unspecified),u,51%,u,-22%,0%
O=C(C1CCN(c2nnc(-n3cccc3)s2)CC1)N1CCN(Cc2ccc3c(c2)OCO3)CC1,u,-6%,1.5µM*,-22%,-14%
O=C(Cn1cc(S(=O)(=O)Cc2cccc(Cl)c2)c2ccccc21)Nc1ccccc1Cl,x,x,x,-24%,-16%
CCCN1CCN(C2CCCCC2NS(=O)(=O)c2ccc(Cl)cc2)CC1 (stereo unspecified),7%,-2%,-4%,x,x
COc1ccc(CC(=O)NCc2nc3cccnc3n2Cc2ccc(C)cc2)cc1,x,x,x,-16%,-9%
CC(Sc1nncn1C)C(=O)Nc1ccc(Cl)cn1 (stereo unspecified),31%,-4%,48%,i,-5%
O=C(/C(=C/c1ccc(Cl)cc1)c1nc2ccccc2[nH]1)c1cccs1,1.7µM*,57%,x,x,x
SMILES,Pf growth 48h,AMA1-RON2 inh,Pf growth 96h,VACV mCherry inh,Vaccinia Venus
O=C(C(NS(=O)(=O)c1cccs1)c1ccccc1)N1CCN(c2ccccc2)CC1 (stereo unspecified),u,-4%,12µM*,x,x
CCN(CC)CCOC(=O)C(Cc1ccco1)Cc1cccc2ccccc12 (stereo unspecified),x,25µM*,x,-2%,-22%
CC(=NNc1nc2ccccc2o1)c1ncccn1,x,-5%,x,0.71µM*,u
Cc1ccc(-c2nnc(NCc3nc4ccccc4[nH]3)c3ccccc23)cc1S(=O)(=O)N1CCCCC1,u,26%,13µM*,-26%,-19%
COc1cc(OC)c2ccc(=O)oc2c1C(CCN1CCCC1)c1ccc(N(C)C)cc1 (stereo unspecified),u,-22%,u,u,-11%
COc1ccc(NS(=O)(=O)c2ccc3nc(COc4ccc5ccccc5c4)[nH]c3c2)cc1,6%,10%,u,u,28µM*
CCc1ccc(S(=O)(=O)c2c(C(=O)c3ccccc3)cnc3ccc(CC)cc23)cc1,x,x,x,-12%,-10%
CCOc1cccc2sc(NC(=O)c3ccc(S(=O)(=O)N4CCCCC4)cc3)nc12,x,x,x,-7%,-10%
CC(C)C(=O)N1CCN(c2ccc(NC(=O)c3ccc([N+](=O)[O-])o3)cc2)CC1,4.7µM*,-1%,22%,10µM*,11µM*
N=c1c(C(=O)NCc2ccco2)cc2c(=O)n3ccccc3nc2n1Cc1ccc(Cl)cc1,10µM*,4%,2.3µM*,x,x
CN(C)c1ccc(/C=C/N2C=CCc3c2ccc2ccccc32)cc1,x,x,x,i,i
COCC1CCCN(Cc2ccc3c(c2)CN(C(=O)c2cnn(C(C)C)c2)CCO3)C1 (stereo unspecified),x,x,x,-10%,3%
Cc1[nH]cnc1C(=O)N/N=C/c1ccc([N+](=O)[O-])s1,u,63%,1.9µM*,-23%,u
CCN(CC)CC(=O)N1c2ccccc2Oc2c(c(=O)n(C)c(=O)n2C)C1c1cccc([N+](=O)[O-])c1 (stereo unspecified),5.9µM*,6%,u,-8%,7%
COc1ccc(C(CNC(=O)c2ccc(Cl)c(S(=O)(=O)N3CCCC3)c2)N2CCCC2)cc1 (stereo unspecified),13µM*,0%,7.4µM*,x,x
C(=C\c1nnc2c3ccccc3ncn12)/c1ccccc1,129%,-12%[2.32 µM],166%,u,u
COc1ccc(CCC(=O)NCc2nc3cccnc3n2Cc2ccc(OC)cc2)cc1,x,x,x,-16%,-7%
O=C(C1CCC1)N1CCN(c2ccnc3cc(Cl)ccc23)CC1,13µM*,-6%,10µM*,x,x
Cc1ccc(CNC(=O)CSc2nc3c(sc4ccccc43)c(=O)n2CCCOC(C)C)cc1,x,x,x,1%,7%
Cc1ccc(C)c(C(C)NC(=S)NC2CCCCC2)c1 (stereo unspecified),13µM*,3%,37%,-17%,3%
COc1ccc([N+](=O)[O-])cc1NC(=O)C(C)N1CCCC1 (stereo unspecified),33%,15%,36%,2%,-4%
O=C(c1ccccc1Sc1cccc2ccccc12)N1CCOCC1,10µM*,-8%,u,u,-17%
